Bioassay records: PubChem BioAssay, National Center for Advancing Translational Sciences (NCATS)
POLI inh: DNA polymerase iota (human) inhibition; Q9UNA4; Pol iota fluorescent replication assay, 10 min; Potency, µM (highest dose often 115 µM), without a hit: at the highest dose activity, negative = inhibition, hits mostly inhibitors; 1% of 390,000 active
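Pol iota at 10 nM preincubated 15 min with compounds at room temperature; reaction started with fluorescent substrate, 50 nM final. Fluorescence read kinetically at 0 and 10 min; buffer-only wells as negative control.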
Pol kappa inh-1: DNA polymerase kappa (human) inhibition; Potency, µM (series often up to 107 µM), for inactives: at the top dose activity, negative = inhibition, usual class: inhibitors; Q9UBT6; AID 588579; purified Pol kappa, fluorescent DNA synthesis assay, 10 min; 0.53% of 400,000 active; note: % is set by controls: 0 for no effect and ±100 for the full control effect
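Fluorescent qHTS in 1536-well format: enzyme (10 nM) and compound sat 15 min at room temperature before 50 nM substrate (final) was added. Signal taken at 0 and 10 min; no-enzyme buffer wells were negative controls.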
POLB inh: DNA polymerase beta (human) inhibition. P06746. Potency, µM (titrated, usually from 114 µM), without a hit: top-dose activity change, negative = inhibition, most hits filed as inhibitors. Pol beta primer extension/strand displacement, fluorescence kinetic. 1.3% of 340,000 active. AID 485314; note: % is set by controls: 0 for no effect and ±100 for the full control effect
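Curves were derived by four-parameter Hill fits of normalized qHTS data. The kinetic fluorescent primer-extension read was taken at 0 and 10 min after 50 nM substrate, following a 15 min room-temperature preincubation of 10 nM enzyme with compounds.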
Pol eta inh-1: DNA polymerase eta (human) inhibition. Potency, µM (highest dose often 114 µM), for the others: at the highest dose activity change, negative = inhibition, actives largely listed as inhibitors. 1.2% of 390,000 active. recombinant Pol eta, fluorescent DNA replication assay. Q9Y253; note: % is set by controls: 0 for no effect and ±100 for the full control effect
Target sequence (Q9Y253 whole entry, looked up): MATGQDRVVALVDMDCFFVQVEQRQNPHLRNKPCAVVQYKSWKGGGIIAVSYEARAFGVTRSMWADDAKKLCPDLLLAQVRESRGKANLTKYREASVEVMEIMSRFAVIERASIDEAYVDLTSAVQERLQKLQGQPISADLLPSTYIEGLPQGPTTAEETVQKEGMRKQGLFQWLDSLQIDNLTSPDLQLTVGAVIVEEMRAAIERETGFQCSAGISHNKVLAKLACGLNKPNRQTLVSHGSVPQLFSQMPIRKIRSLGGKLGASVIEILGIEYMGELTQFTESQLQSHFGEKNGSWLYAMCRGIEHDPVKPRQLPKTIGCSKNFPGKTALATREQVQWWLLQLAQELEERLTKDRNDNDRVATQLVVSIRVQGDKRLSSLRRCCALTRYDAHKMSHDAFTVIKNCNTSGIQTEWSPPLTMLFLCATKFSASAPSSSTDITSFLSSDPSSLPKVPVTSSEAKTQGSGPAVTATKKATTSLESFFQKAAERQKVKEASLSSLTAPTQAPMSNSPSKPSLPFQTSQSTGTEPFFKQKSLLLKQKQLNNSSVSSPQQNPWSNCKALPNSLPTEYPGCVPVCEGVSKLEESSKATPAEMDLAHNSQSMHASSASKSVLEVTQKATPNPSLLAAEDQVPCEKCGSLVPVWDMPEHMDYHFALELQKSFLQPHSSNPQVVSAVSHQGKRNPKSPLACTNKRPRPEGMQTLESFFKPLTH
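Pol eta at 10 nM preincubated with compounds 15 min at room temperature; reaction started with fluorescent substrate (50 nM final) and read kinetically at 0 and 10 min.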
FEN1 inhibitor: blocks human flap endonuclease 1 | P39748 | Recombinant FEN1 flap cleavage, fluorescence, 15 min | Potency, µM (series often up to 114 µM), inactives show top-dose activity change, negative = inhibition, hits mostly inhibitors | 0.35% of 390,000 active; note: % is set by controls: 0 for no effect and ±100 for the full control effect; nearly all actives have a fitted effect of over 65% in size
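Quantitative HTS format: each compound was titrated, incubated with 10 nM nuclease for 15 min at room temperature, then challenged with flap substrate at 50 nM final. Signal change over 15 min gave concentration–effect curves.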
WRN helicase inh: WRN helicase (human) inhibition | Potency, µM (series often up to 114 µM), for inactives: at the highest dose activity change, negative = inhibition, most hits filed as inhibitors | AID 651768 | WRN helicase unwinding, fluorescent forked duplex, kinetic | 0.46% of 360,000 active | Q14191; note: % is set by controls: 0 for no effect and ±100 for the full control effect; nearly all actives have a fitted effect of over 55% in size
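Fluorescence dequenching readout, ex 525 nm/em 598 nm, kinetic mode: forked duplex DNA (100 nM final) with adjacent fluorophore and quencher unwound by WRN (20 nM final) with 2 mM ATP. Compound preincubation 15 min, room temperature.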
PGK validate: validation of Trypanosoma brucei phosphoglycerate kinase inhibitors. shares compounds with Pol kappa inh-1. TbPGK coupled GAPDH assay, Kinase-Glo luminescence. Potency, µM (titrated, usually from 57.5 µM), inactives show at the top dose activity change, negative = inhibition, most hits filed as inhibitors. 79% of 500 active; note: % is set by controls: 0 for no effect and ±100 for the full control effect; nearly all actives have a fitted effect of over 65% in size
Pol iota confirm: Inhibitors of human DNA polymerase iota, confirmation. 77% of 1,500 active. shares compounds with Pol kappa inh-1. Potency, µM, usual class: inhibitors. Pol iota primer extension, TAMRA/BHQ fluorescence
Pol kappa inh-2: confirmation of human DNA polymerase kappa inhibitors; shares compounds with Pol eta inh-1; purified Pol-kappa, fluorescent strand-displacement substrate; Potency, µM, usual class: inhibitors; 76% of 920 active; AID 720501
Pol eta inh-2: confirmation of human DNA polymerase eta inhibitors; Pol eta primer extension, TAMRA/BHQ fluorescence, 10 min; shares compounds with Pol eta inh-1; Potency, µM, actives largely listed as inhibitors; 64% of 2,600 active
* hit, by the source's call; ? = inconclusive; nt = no result given; [ ] = remark or other dose. This is a sample that favours compounds with a hit; in the whole collection about 2.4% have one here. Calls come from the whole dose curve; as a rule, active = well fitted curve in the direction sought with a large enough effect; inconclusive = small, poorly fitted or top-dose-only effect, or another doubt; inactive = no such curve, though single readings can be large; an effect the other way counts as inactive or inconclusive. Potency is the fitted concentration of half-maximal effect.

SMILES	POLI inh	Pol kappa inh-1	POLB inh	Pol eta inh-1	FEN1 inhibitor	WRN helicase inh	Pol iota confirm	Pol eta inh-2	others
CC(=O)c1cccc(OCC(=O)N(C)CC(=O)NCc2ccco2)c1	7.9µM*	35µM*	nt	3.2µM*	?	?	15*	5.4*	PGK validate=3.3µM*;Pol kappa inh-2=19*
O=C1C=C(N2CCCCC2)c2ccccc2C1=O	8.9µM*	-10%	nt	20µM*	-8%	-20%	34*	24*
Cc1ccc(/C=C2/C(=O)c3ccc(C(=O)O)cc3C2=O)o1	?	5µM*	25µM*	4µM*	25µM*	13µM*	24*	8.5*	Pol kappa inh-2=11*
O=C(Nc1cccnc1)c1cnc2ccccc2n1	24%	-4%	-11%	-19%	4%	1%	nt	nt
COc1ccc2[nH]c(=O)cc(C(=O)O)c2c1	?	?	18µM*	14µM*	-11%	-17%[11.6 µM]	?	27*	Pol kappa inh-2=11*
CC(C)C(NS(=O)(=O)c1ccccc1)C(=O)NC1CCCC1 (centres undefined)	?	10%	56%	-2%	0%	4%	nt	nt
CC(C)CN1CCC2(CC1)CCN(S(=O)(=O)c1ccccc1)CC2	nt	-4%[60.1 µM]	nt	nt	nt	nt	nt	nt
Cc1cc(/C=C2\SC(=S)NC2=O)c(C)n1C	?	79µM*	40µM*	28µM*	?	?	67*	38*	Pol kappa inh-2=17*
COc1ccc(/C=N/NC(=O)c2[nH]c3ccc(Br)cc3c2-c2ccccc2)cc1	46%	-14%	-1%	-18%	-10%	-8%	nt	nt
C[C@@H]1[C@H](c2ccccc2)OCCS(=O)(=O)N1Cc1ccccc1F	18%	2%	nt	nt	-27%	nt	nt	nt
CCN(CC)c1ccc(/C=C(\C#N)C(=O)c2ccc(Br)cc2)cc1	?	22µM*	40µM*	?	?	28µM*	67*	43*	Pol kappa inh-2=67*
Cc1ccc(NC(=O)CN2C(=O)S/C(=C/c3ccc(O)c([N+](=O)[O-])c3)C2=O)cc1C	20µM*	50µM*	89µM*	45µM*	?	79µM*	34*	?	Pol kappa inh-2=60*
CCc1ccc(OCc2nc(-c3ccc(-n4cccc4)cc3)no2)cc1	-5%	7%	22%	nt	-2%	nt	nt	nt
CC(C)(Sc1ccc(CCN(CCCCC2CCCCC2)C(=O)NC2CCCCC2)cc1)C(=O)O	36%	?	?	89µM*	?	-5%	42*	19*	Pol kappa inh-2=19*
CCOC(=O)N1CCC(NC(=O)c2cnn(-c3ccc(F)cc3)c2-n2cccc2)CC1	50%	0%	80%	-2%	3%	nt	nt	nt
CCn1nc(-c2ccccc2C)nc2c(=O)n(C)c(=O)nc1-2	-90%	2%	nt	nt	-19%	nt	1.2*	3.8*
Cc1ccc(CCNC(=O)CN(c2ccc(C(C)C)cc2)S(=O)(=O)c2c(C)nn(C)c2C)cc1	3%	2%	31%	8%	6%	nt	nt	nt
CC(C)(C)c1ccc(C(=O)NNc2ncnc3c2cnn3-c2ccccc2)cc1	14%	-10%[60.1 µM]	16%	-7%	25%	nt	nt	nt
CCNc1nc(NCC)n2c(SCC(=O)Nc3c(C)cccc3C)nnc2n1	-23%	-10%	nt	?	6%	-11%	nt	nt
Cc1[nH]n(-c2ccccc2)c(=O)c1C(C[N+](=O)[O-])c1ccc(Cl)cc1 (centres undefined)	-11%	-1%	-18%	-16%	-2%	-35%	nt	nt
Cc1ccc2nc(/C(C#N)=C/c3cccc(Br)c3)[nH]c2c1	?	-19%	22µM*	56µM*	-13%	nt	42*	60*	Pol kappa inh-2=17*
COc1ccc(NC(=O)CN(C)C(=O)c2cc(-c3ccco3)nc3ccccc23)cc1	8.9µM*	45µM*	nt	2.8µM*	?	63µM*	30*	43*
O=C(O)c1cccc2c1C(=O)c1ccccc1-2	63%	-3%	9%	0%	-13%	-1%	nt	nt
Cc1cc(=O)n(CC(=O)NC(C)c2ccccc2)c2c1c(C)nn2C (centres undefined)	-23%	?	32µM*	40µM*	0%	nt	67*	85*
COc1ccc2nc(NC(=O)c3nc(S(=O)(=O)Cc4ccccc4)ncc3Cl)sc2c1	?	?	5.6µM*	?	18%	nt	30*	76*
SMILES	POLI inh	Pol kappa inh-1	POLB inh	Pol eta inh-1	FEN1 inhibitor	WRN helicase inh	Pol iota confirm	Pol eta inh-2	others
O=C(O)c1ccc(N2C(=O)CCCC2=O)cc1	-5%	4%	1%	-5%	20%	0%	nt	nt
CC1=C(C#N)c2nc(N)c(C#N)c(C)c2/C1=C\c1ccc(OCC(=O)O)c(Cl)c1	?	79µM*	-17%	7.9µM*	?	?	47*	19*	Pol kappa inh-2=19*
Cc1ccc(Cn2c(SCc3ccc(C(=O)N4CCCCC4)cc3)nc3ccncc32)cc1	14%	-9%	-20%	-11%	6%	nt	nt	nt
Oc1ccc(-c2csc(-c3cccnc3)n2)cc1O	28µM*	32µM*	?	25µM*	-18%	?	84*	?
O=C1Nc2ccccc2C1Cc1ccccn1 (centres undefined)	-6%[58.9 µM]	-9%	29%	-7%	0%	3%	nt	nt
CCC(=O)N1CCc2cc(Br)cc(S(=O)(=O)CCC(=O)NCCc3ccc(Cl)cc3)c21	25%	4%	-3%	-20%	-7%	nt	nt	nt
CCc1ccc(NC(=O)CSc2nc(-c3ccccc3Cl)nc3c2Cc2c(CO)cnc(C)c2O3)cc1	-1%	-6%	32%	-12%	-1%	nt	nt	nt
Nc1ccc(/C=C/c2ccnc3ccccc23)cc1[N+](=O)[O-]	?	2%	nt	nt	6%	nt	nt	nt
Cc1cc(C)n2nc(C(=O)OCC(=O)c3cc(C)n(C)c3C)nc2n1	?	?	32µM*	14µM*	-7%	?	?	85*
